Screening data: PubChem BioAssay, several laboratories
CF NFkB block: blocks PAF-induced NF-kB reporter in cystic fibrosis cells | AID 588850 | inhibition, % at 5 µM | KKLEB NF-kB-GFP reporter, GFP fluorescence overnight | hit rate 0.86% among 360,000;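 active = at least 50% inhibition at 5 µM, scaled per plate between neutral and stimulator controls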;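 also: PAF is a Pseudomonas aeruginosa culture filtrate used as stimulus; plate controls were PAF-stimulated DMSO wells for no effect and unstimulated DMSO wells for full effect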
HIF-2a inh: inhibitors of HIF-2a; 786-0 RCC cells HIF-2a reporter, luciferase luminescence, overnight; inhibition, % at 18.8 µM; hit rate 0.72% among 360,000;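 active = inhibition of the luminescence signal of 40% or more relative to plate controls, in a single-dose primary screen at 18.75 µM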
TRPM1 prom inh: inhibitors of MITF-driven TRPM1 promoter in melanoma cells; SK-MEL-5 TRPM1 promoter luciferase, 24 h; inhibition, % at 12.5 µM; hit rate 0.83% among 330,000;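 active = mean inhibition across replicates of 60% or more, whatever share of single replicates reaches that level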
Shn3 3UTR inh: Schnurri-3 reporter inhibition in Clone20 osteoblasts; Clone20 osteoblast Shn3 3'UTR firefly luciferase, 24 h; inhibition, % at 12.5 µM; hit rate 0.52% among 360,000; AID 588674;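 active = mean inhibition of at least 75% with every replicate also reaching 75%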;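 also: 0% = median of neutral control wells and 100% = pilot-screen positive control compound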
Peg3 prom inh: inhibitors of Peg3 promoter; HeLa PEG-Prom luciferase reporter, luminescence, overnight; inhibition, % at 20 µM; hit rate 1.7% among 360,000; AID 588405;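 active = inhibition of at least 50% at 20 µM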
KKLEB cytotox: counter-screen for CF NF-kB inhibitors: cytotoxicity. KKLEB CF airway cells viability, ATPlite luminescence, overnight; active compounds read low; cells stimulated with P. aeruginosa culture filtrate. activity change (cytotoxicity), % at 5 µM. hit rate 0.36% among 360,000;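 active = corrected activity change at or below -50% at 5 µM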
CF NFkB inh conf: CF NF-kB inhibition confirmation, single concentration; shares compounds with CF NFkB block; KKLEB CF airway cells, PAF-induced NF-kB-GFP fluorescence, overnight; inhibition, % at 5 µM; hit rate 64% among 1,300; AID 602472; in the data active = inhibition above about 40%;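 also: stimulus PAF is a Pseudomonas aeruginosa filtrate and not platelet activating factor; plate controls were DMSO wells with stimulus for no effect and unstimulated DMSO wells for full effect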
* marks the source's active call; other numbers are inactive results; · = no result shown. Hits are enriched below; roughly 2.8% of the tested compounds scored in any of these assays.

SMILES	CF NFkB block	HIF-2a inh	TRPM1 prom inh	Shn3 3UTR inh	Peg3 prom inh	KKLEB cytotox	CF NFkB inh conf
Cc1ccc2nsnc2c1NC(=O)CCl	-11.6	7.5	-3.4	-3.7	4.9	3.1	·
COc1ccccc1N(CC(=O)Nc1ccccc1C)S(C)(=O)=O	-13.9	1.2	3.2	0.8	15.0	2.4	·
O=C(C1CCN(c2ncnc3c2nc2n3CCCCC2)CC1)N1CCN(c2ccccc2F)CC1	-24.1	30.0	0.0	17.5	19.9	-4.8	·
O=C(NCc1nc(-c2ccc(C(F)(F)F)cc2)no1)Nc1cc(Cl)cc(Cl)c1	54.6*	-17.3	5.8	57.4	51.6*	-30.2	49.6*
CC1(C)O[C@@H]2C[C@H]3[C@@H]4C[C@H](F)C5=CC(=O)C=C[C@]5(C)[C@@]4(F)[C@@H](O)C[C@]3(C)[C@]2(C(=O)CO)O1	72.6*	21.4	-17.3	8.3	-7.9	24.7	24.6
COc1ccc(C2=Nn3c(nnc3-c3ccncc3)SC2)cc1	72.4*	10.9	-15.4	-9.3	4.8	-33.2	75.8*
NC(=O)c1sc2nc3c(c(-c4ccco4)c2c1N)CCCC3	65.0*	22.2	-12.4	-8.0	11.4	-11.1	80.2*
CC(C)=CCc1c(O)cc(O)c2c1OC(c1ccc(O)cc1)CC2=O (stereo not drawn)	52.6*	13.8	-13.7	-31.4	24.7	-12.4	71.8*
COc1cccc(-c2ccc3ncnc(NCc4cccnc4)c3c2)c1	71.0*	26.4	-5.1	4.7	28.6	-15.8	83.4*
CCN(CC)c1ncnc2ccc(Br)cc12	70.6*	18.6	11.6	24.1	15.3	-17.2	40.2*
C=C(c1ccc2nc(NC(=O)OC)[nH]c2c1)c1cccs1	61.8*	-197.7	-10.7	-4.4	-176.8	-13.8	95.7*
Cc1ccc(C(=O)COC(=O)c2ccco2)cc1C	-19.7	-18.8	-74.7	-44.0	-182.7	5.2	·
CCN(CC)CCN(C(=O)CCS(=O)(=O)c1ccccc1)c1nc2c(C)cc(C)cc2s1	73.4*	22.9	13.3	12.1	57.5*	-29.4	69.8*
CC(=O)c1ccc(-n2c(C)c(C(C)=O)c3cc(O)ccc32)cc1	55.6*	13.0	-2.3	34.1	17.6	16.5	66.3*
Cc1ccc(S(=O)(=O)N(C)C[C@@H]2Oc3ccc(NC(=O)CCC(F)(F)F)cc3CC(=O)N([C@@H](C)CO)C[C@@H]2C)cc1	53.2*	9.0	42.6	6.0	8.6	-17.8	42.8*
Cc1ccc2c(c1)[nH]c1c(N3CCN(Cc4ccccc4)CC3)ncnc12	-14.3	-5.7	16.7	71.6	28.9	-15.2	·
COCCNC(=O)C1(C)CCCN(Cc2cn(C)c3ccccc23)C1 (stereo not drawn)	-7.2	21.9	·	10.5	-30.9	-0.7	·
CCCCOc1ccc(C(=O)NCC(=O)N2CC(C)CC(C)C2)cc1 (stereo not drawn)	6.2	21.5	5.2	-10.1	18.4	3.5	·
COc1cc(C=C(c2nc3ccccc3s2)c2nc3ccccc3s2)cc(OC)c1O	-24.3	-56.0	8.5	-15.1	-71.4	8.0	·
COc1ccccc1CNc1nc(NC(C)C)nc2ccsc12	-15.3	5.7	·	24.9	-1.8	-14.1	·
CCCc1nc2ccc(Cl)cn2c1Cc1ccsc1	-9.6	-143.1	·	-27.1	-190.5	0.0	·
CCOc1ccc(NC(=O)Nc2c(C)n(C)n(-c3ccccc3)c2=O)cc1	-28.5	0.4	1.2	-87.5	3.2	12.3	·
S=C(Nc1cccc2ccccc12)Nc1cccc2ccccc12	83.8*	-77.7	19.5	9.6	-30.8	-37.0	11.0
C[C@H](CO)N1C[C@H](C)[C@H](CN(C)S(=O)(=O)c2ccc(Cl)cc2)OCc2ccccc2-c2c(n(C)c3ccccc23)C1=O	85.5*	-48.2	·	60.1	39.9	-5.8	3.9
Cn1c(=O)c([N+](=O)[O-])c(NC2CCS(=O)(=O)C2)c2ccccc21 (stereo not drawn)	4.2	10.1	4.0	12.4	11.1	2.6	·
SMILES	CF NFkB block	HIF-2a inh	TRPM1 prom inh	Shn3 3UTR inh	Peg3 prom inh	KKLEB cytotox	CF NFkB inh conf
Cc1ccc(NC(=O)c2cc(C(=O)c3cc(Cl)ccc3O)cn(-c3ccc(C)cc3)c2=O)cc1	54.6*	-3.2	7.0	16.4	45.1	-11.3	56.3*
O=C1NC(c2cccc3ccccc23)Nc2ccc(Cl)cc21 (stereo not drawn)	51.9*	2.5	41.8	26.0	-13.5	-25.8	84.0*
N#Cc1ccsc1NC(=O)C1CCN(C(=O)c2ccc(Cl)cc2)CC1	-6.2	12.3	16.5	4.0	-10.9	1.0	·
CCOc1ccc(-n2c(C)c(C(C)=O)c3cc(O)ccc32)cc1	57.0*	31.6	-8.1	3.7	12.1	2.5	84.1*
O=CNc1cc(-c2ccc(C(=O)NC3CC3)cc2)cn2c(-c3ccc(F)c(Cl)c3)cnc12	2.7	-149.4	·	-1.2	27.8	-7.6	·
O=c1[nH]c(=S)[nH]c2c1C(c1ccc(Cl)cc1)OC(CCc1ccccc1)C2 (stereo not drawn)	13.5	11.5	·	-17.5	8.3	-13.9	·
CC(=O)c1c(C)n(-c2ccccc2)c2ccc(O)cc12	59.4*	15.8	7.2	-14.8	10.3	-16.3	72.3*
CC(C)C[C@H]1CNC(=S)N1C[C@H]1CCCN1C[C@H](Cc1ccccc1)N1C[C@H](Cc2ccc(O)cc2)N(CC2CCCCC2)C1=S	65.1*	-12.1	·	-11.2	92.9*	-22.5	19.0
Cc1cc(C)c2cc(C#N)c(NCCNC(=O)c3cccnc3)nc2c1	·	-21.7	·	·	·	·	·
CN(c1ncnc(N)c1[N+](=O)[O-])C1CCS(=O)(=O)C1 (stereo not drawn)	51.1*	7.9	-37.4	10.8	-2.8	-13.5	60.6*
NC(=S)N/N=C/c1ccc(C(F)(F)F)cc1	2.7	-37.6	9.8	-18.7	37.3	-10.8	·
CCN=C1NN=C(c2cc(C)n(CCc3ccccc3)c2C)CS1	3.8	-14.3	-9.3	-61.0	-32.1	-15.3	·
Cc1cccc(-n2c(SCc3ccc([N+](=O)[O-])cc3)nnc2-c2c[nH]c3ccccc23)c1	51.3*	17.8	9.9	39.7	19.7	-40.3	20.9
